Results reported in PubChem BioAssay AID504357 (The Scripps Research Institute Molecular Screening Center, 2011).
In all, about 340,000 compounds went through this assay and about 700 (0.21%) were called active. For the sample, actives were picked, then their nearest neighbours and some compounds at random. A number with no mark means an inactive call. Cut-off read from the data, not from the text of the source: active = inhibition above about 22% (passing the limit was not always enough); inactive = the rest.

The compounds below were run against Mu-type opioid receptor (Homo sapiens) + Delta-type opioid receptor (Homo sapiens) (UniProt P35372+P41143) (assay: inverse agonists of MOR-DOR heterodimerization, primary screen, cell-based, luminescence (AID 504357;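 note: 0% = cells with DMSO and 100% = wells without cells with DMSO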)). Conditions: cell-based MOR-DOR heterodimer luminescence, inverse agonism; at 9.3 µM; hits give high values.
Chain of Mu-type opioid receptor (Homo sapiens) + Delta-type opioid receptor (Homo sapiens) (P35372 whole entry, looked up): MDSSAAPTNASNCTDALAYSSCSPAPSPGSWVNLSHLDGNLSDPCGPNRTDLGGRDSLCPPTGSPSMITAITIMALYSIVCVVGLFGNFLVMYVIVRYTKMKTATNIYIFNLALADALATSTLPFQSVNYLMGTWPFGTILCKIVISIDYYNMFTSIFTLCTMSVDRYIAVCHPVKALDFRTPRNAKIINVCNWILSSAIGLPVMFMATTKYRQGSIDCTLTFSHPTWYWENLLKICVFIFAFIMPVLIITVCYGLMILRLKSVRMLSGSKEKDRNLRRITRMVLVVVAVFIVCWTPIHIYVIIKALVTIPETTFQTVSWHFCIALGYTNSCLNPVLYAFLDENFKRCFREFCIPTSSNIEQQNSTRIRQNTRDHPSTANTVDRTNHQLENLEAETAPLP
Chain of Mu-type opioid receptor (Homo sapiens) + Delta-type opioid receptor (Homo sapiens) (P41143 whole entry, looked up): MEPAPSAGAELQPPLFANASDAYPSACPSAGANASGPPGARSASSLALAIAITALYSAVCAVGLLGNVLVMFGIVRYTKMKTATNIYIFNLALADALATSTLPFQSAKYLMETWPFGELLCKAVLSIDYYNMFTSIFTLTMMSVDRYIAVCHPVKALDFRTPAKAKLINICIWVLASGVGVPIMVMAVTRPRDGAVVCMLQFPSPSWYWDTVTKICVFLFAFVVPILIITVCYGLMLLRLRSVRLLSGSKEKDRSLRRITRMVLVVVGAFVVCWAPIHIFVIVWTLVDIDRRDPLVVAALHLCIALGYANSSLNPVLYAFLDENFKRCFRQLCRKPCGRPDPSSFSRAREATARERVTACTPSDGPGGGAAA

SMILES	inhibition
CNCC(O)c1cc(F)c(OCc2ccccc2)c(OCc2ccccc2)c1F (stereo not given)	-9.33%
CC(=NCc1ccc2c(c1)OCO2)c1c(O)[nH]c(=O)[nH]c1=O	-10.5%
COc1cc(Cn2c(N)c(C(=O)NCc3ccco3)c3nc4ccccc4nc32)cc(OC)c1OC	1.03%
Cc1nn(-c2ccccc2)c(C)c1NC(=O)COC(=O)Cc1ccccc1	21%
CC(C)(C)c1ccc(OC(=O)N2CCCCC2)cc1	-27.7%
CN(C)CC1CCCCC1=O (stereo not given)	10.9%
CCOC(=O)c1c(N)n(CCN2CCOCC2)c2nc3ccccc3nc12	30.9% (active)
CC/C(=N\NC(=O)c1ccccc1O)c1c(O)n(Cc2ccccc2)c(=O)[nH]c1=O	9.92%
CC1=CC(=Cc2sc3ccccc3[n+]2C)C=C(C)O1	17.5% (active)
CC(C)Nc1nc(Cl)nc(NC(C)C)n1	6.88%
CCc1nnc(NS(=O)(=O)c2ccc(N=Cc3c(O)n(-c4ccccc4)c(=O)[nH]c3=O)cc2)s1	14.4%
CC(=O)OC1C2(CC3N4C(=O)C5(CO)SSC4(CC31O)C(=O)N5C)OC(C)C(C)(C)C2=O (stereo not given)	102% (active)
CN(C)S(=O)(=O)c1cc(C(=O)N2CCC(C(=O)O)(c3ccccc3)CC2)ccc1Cl	19.2%
O=C(NC(c1ccc(Cl)cc1)P(=O)(Oc1ccccc1)Oc1ccccc1)OCc1ccccc1 (stereo not given)	-3.43%
COC(=O)C1=C(c2ccc(F)cc2OCc2ccccc2)C[C@@H]2CC[C@H]1N2C(=O)NCc1ccc2[nH]ccc2c1	-2.75%
Clc1ccc2nc3c(c(-c4ccccc4)c2c1)CNCC3	8.41%
CCOC(=O)c1c(N)n(Cc2ccccc2)c2nc3ccccc3nc12	37% (active)
O=C(OCCN1CCOCC1)C1(c2ccccc2)CCCC1	1.05%
CCC(=O)OC(Cc1ccccc1)(c1ccccc1)C(C)CN(C)C (stereo not given)	8.03%
CCC(=O)CC(c1ccc([N+](=O)[O-])cc1)c1c(O)c2ccccc2oc1=O (stereo not given)	14.4%
